Here are results for 23 compounds from PubChem BioAssay (Tox21).

Where “and” joins values, the source holds several entries; their conditions need not be identical. Equal entries are not always repeated. Records with an inconclusive call do not appear. The source holds several records for some structures; these can differ, active in one and inactive in another. Calls of active or inactive are those of the source. Unless noted, calls come from the whole dose curve; as a rule, active = well fitted curve in the direction sought with a large enough effect in the repeat runs; inconclusive = weak or mixed curves; inactive = no such curve, though single readings can be large; an effect the other way counts as inactive or inconclusive.

A short description of assay [1]: qHTS assay for small molecule agonists of the p53 signaling pathway (AID 651631; calls by dose curve; note: nearly all actives have a fitted effect of over 15% in size; note: potency is the fitted concentration of half-maximal effect). Put shortly: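 HCT-116 p53RE-bla reporter line, 16 h compound treatment at 37 °C, then fluorescence after 2 h with B/G FRET substrate.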
On the technique in general: Quantitative high-throughput screening tests each substance at several concentrations.

Assay [2] is described as follows: qHTS assay for small molecules that induce genotoxicity in human embryonic kidney cells expressing luciferase-tagged ATAD5 (AID 651632). Note: nearly all actives have a fitted effect of over 15% in size. Put shortly:
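HEK293T cells carrying luciferase-tagged ATAD5 were given compound or DMSO vehicle and incubated 16 hr at 37C, 5% CO2. Luciferase activity was read after 30 min at room temperature with Amplite; a rise signals genotoxic stress.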

Assay [3] in a line: qHTS assay for small molecule agonists of the p53 signaling pathway - cell viability (AID 651633; calls by dose curve;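 note: p53RE-bla HCT reporter cells with a stable beta-lactamase p53 reporter; series mostly up to about 83 µM; nearly all actives have a fitted effect of over 30% in size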). The gist of the method:
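p53RE-bla cells were treated with compound for 16 hours at 37 C. Cytotoxicity was then measured as CellTiter-Glo luminescence after 30 min at room temperature.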

Assay [4] is described as follows: qHTS assay for small molecules that induce genotoxicity in human embryonic kidney cells expressing luciferase-tagged ATAD5 - cell viability (AID 651634; calls by dose curve; note: nearly all actives have a fitted effect of over 25% in size; note: potency is the fitted concentration of half-maximal effect). Put shortly: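 HEK293T cells carrying luciferase-tagged ATAD5, 2,000 cells/well, exposed to compound for 15.5 hr at 37C. Viability read as live-cell protease activity by CellTiter-Fluor fluorescence after 30 min at 37C.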

The nature of assay [5]: qHTS assay for small molecule disruptors of the mitochondrial membrane potential - cell viability (AID 720634; calls by dose curve;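 note: human HepG2 liver cancer cells; series mostly up to about 83 µM; nearly all actives have a fitted effect of over 20% in size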). The gist of the method:
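HepG2 cells, 2,000 per well, attached overnight, then treated 1 hr at 37 C, 5% CO2. Viability read as ATP by CellTiter-Glo luminescence after 30 min at room temperature. Read in the same wells as the m-MPI membrane-potential dye assay.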

Assay [6] can be described thus: qHTS assay for small molecule disruptors of the mitochondrial membrane potential (AID 720635). Note: potency is the fitted concentration of half-maximal effect. Put shortly:
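HepG2 cells exposed to compound 1 hr at 37C, then Mito-MPS dye 30 min. Ratio read of aggregate (540/590 nm) versus monomer (490/535 nm) fluorescence.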

The nature of assay [7]: qHTS assay to test for compound auto fluorescence at 590 nm (red) in HepG2 cells (AID 720674). The gist of the method: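 HepG2 cells, 2,000 per well in MEM with 10% FBS, attached overnight at 37 C, then got 23 nL compound or DMSO. After 1 hr at 37 C, 5% CO2, red fluorescence was read at 540/590 nm against Rose Bengal sodium as reference.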
A short description of assay [8]: qHTS assay to test for compound auto fluorescence at 535 nm (green) in HepG2 cells (AID 720675).
The nature of assay [9]: qHTS assay to test for compound auto fluorescence at 460 nm (blue) in HEK293 cells (AID 720678). Put shortly:
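Blue read-out at excitation 405 nm and emission 460 nm follows overnight compound exposure of HEK293 cells at 37C in 5% CO2. Activity is given as auto fluorescence equivalency to triamterene.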

Assay [10] in a line: qHTS assay to test for compound auto fluorescence at 590 nm (red) in HEK293 cells (AID 720679). Put shortly:
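Red channel, Ex/Em 540/590nm; signal expressed as equivalency to Rose Bengal sodium. HEK293, 2,000 cells/well, 10% dialyzed FBS; 23 nL compound pinned after 4-5 hr attachment; overnight 37C/5% CO2 before reading.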

For `C[C@]12C=CC(=O)C=C1CC[C@H]1[C@@H]3C[C@@H](O)[C@](O)(C(=O)CO)[C@@]3(C)C[C@H](O)[C@@]12F`, the Potency entry in assay [1], in [2], in assay [3], in assay [4], in assay [5] and in assay [6] was “inactive” each time. Also, the Potency result in assay [7], in [8] and in assay [10] was “inactive” each time. In addition, the compound was called inactive in assay [9].
Turning to `COC(=O)CC(=O)OC`, the Potency result in [1], in [2], in assay [3], in [4], in assay [5] and in [6] was “inactive” each time. In addition, the Potency result in assay [7], in assay [8] and in assay [10] was “inactive” each time. Further, the result in [9] was inactive.
`CC(=O)Nc1ccc2c(c1)Cc1cc(NC(C)=O)ccc1-2`: the Potency entry in assay [1], in assay [2], in [3], in assay [4], in assay [5] and in [6] was “inactive” each time. The Potency result in assay [7], in assay [8] and in [10] was “inactive” each time. Besides, in assay [9], the result was inactive.
For `CC(C)(C)c1cccc(C(C)(C)C)c1O`, the Potency entry in [1], in assay [2], in [3], in assay [4], in [5] and in [7] was “inactive” in each case. Further, the Potency entry in assay [8] and in assay [10] was “inactive” each time. Moreover, the Potency in [6] was 16.8 µM (active) and 15.4 µM (active). Also, the compound was called inactive in [9].
With `O=[Se](O)O`, the Potency in assay [1] was 24.4 µM (active) and inactive; in [4] it was 0.687 µM (active); in assay [6], 8.64 µM (active) and inactive. Besides, the Potency entry in assay [2], in assay [3], in assay [5], in assay [7], in assay [8] and in assay [10] was “inactive” each time. Further, in assay [9], the compound was classed as inactive.
With `Cc1ccc([N+](=O)[O-])c(C)c1`, the Potency result in assay [1], in assay [2], in [3], in assay [4], in [5] and in assay [6] was “inactive” throughout. Besides, the Potency result in [7], in assay [8] and in assay [10] was “inactive” in each case. For the same compound, in assay [9], the call was inactive.
Consider `CCCCCCCCCCC(CO)CCCCCCCC` (stereo not given), for which the Potency entry in assay [1], in assay [2], in [3], in [4], in assay [5] and in assay [6] was “inactive” in each case. Moreover, the Potency entry in assay [7], in [8] and in assay [10] was “inactive” in each case. For the same compound, in assay [9], the result was inactive.
Regarding `CC1=CC(C)(C)Nc2ccccc21`, the Potency entry in [1], in assay [2], in assay [3], in assay [4], in assay [5] and in [7] was “inactive” each time. The Potency entry in assay [8] and in [10] was “inactive” throughout. In assay [6], the Potency result is “inactive and 59.5 µM (active)”. Also, the compound was called inactive in assay [9].
Turning to `NCCS(=O)(=O)O`, the Potency result in assay [1], in assay [2], in assay [3], in [4], in assay [5] and in assay [7] was “inactive” in each case. The Potency entry in assay [8] and in [10] was “inactive” each time. For the same compound, the Potency entry in assay [6] was “inactive and 7.13 µM (active)”. Besides, the outcome in assay [9] was inactive.
As to `Nc1ccc(N)c(Cl)c1`, the Potency result in assay [1], in assay [2], in [3], in assay [4], in assay [5] and in assay [7] was “inactive” in each case. For the same compound, the Potency result in assay [8] and in assay [10] was “inactive” each time. Besides, in [6], the Potency was 3.85 µM (active) and 27.3 µM (active). For the same compound, the call in [9] was inactive.
In the case of `CC(C)(Oc1ccc(Cl)cc1)C(=O)O`, the Potency entry in assay [1], in [2], in [3], in [4], in assay [5] and in assay [7] was “inactive” in each case. For the same compound, the Potency result in assay [8] and in assay [10] was “inactive” in each case. Also, the call in assay [9] was inactive.
`CCCCCCCCCCCCO`: the Potency entry in [1], in [2], in assay [3], in assay [4], in [5] and in [6] was “inactive” throughout. Further, the Potency entry in assay [7], in assay [8] and in [10] was “inactive” in each case. Besides, the compound was called inactive in assay [9].
For `Clc1ccc(Sc2cc(Cl)c(Cl)cc2Cl)cc1`, the Potency result in [1], in assay [2], in [3], in [4], in [5] and in [7] was “inactive” each time. The Potency result in assay [8] and in [10] was “inactive” in each case. Further, in assay [6], the Potency is 1.68 µM (active) and 864 nM (active). Further, the outcome in assay [9] was inactive.
As to `CC(C)[N+](C)(CCOC(=O)C1c2ccccc2Oc2ccccc21)C(C)C`, the Potency entry in assay [1], in assay [2], in assay [3], in assay [4], in assay [5] and in assay [6] was “inactive” throughout. For the same compound, the Potency entry in assay [7], in assay [8] and in [10] was “inactive” throughout. Also, the compound was classed as inactive in [9].
Regarding `O=C1CCc2ccccc2O1`, the Potency entry in [1], in assay [2], in [3], in assay [4], in assay [5] and in [7] was “inactive” throughout. Moreover, the Potency entry in [8] and in assay [10] was “inactive” throughout. Further, the outcome in [9] was inactive.
Take `Cc1ccc(S(=O)(=O)O)cc1C`: the Potency entry in assay [1], in assay [2], in assay [3], in [4], in assay [5] and in [6] was “inactive” each time. Further, the Potency entry in assay [7], in assay [8] and in assay [10] was “inactive” in each case. Further, the compound was called inactive in assay [9].
Take `O=S1(=O)CCCO1`: the Potency result in [1], in assay [2], in assay [3], in assay [4], in assay [5] and in assay [7] was “inactive” each time. Moreover, the Potency entry in [8] and in [10] was “inactive” throughout. Besides, in assay [9], the compound was classed as inactive.
Take `CN(C)CCCN1c2ccccc2Sc2ccc(Cl)cc21`: the Potency in assay [1] is 10.9 µM (active). The Potency result in assay [2], in assay [3], in assay [4], in [5], in [7] and in [8] was “inactive” in each case. Also, in [10], the Potency entry is “inactive”. Besides, the outcome in assay [9] was inactive.
For the compound `O=C(O)CCCCCCCCCCCC(=O)O`, the Potency entry in assay [1], in assay [2], in [3], in assay [4], in assay [5] and in assay [7] was “inactive” each time. The Potency result in assay [8] and in [10] was “inactive” in each case. Further, the compound was classed as inactive in assay [9].
Turning to `CN1CCOCC1`, the Potency entry in assay [1], in assay [3], in assay [4], in assay [5], in [6] and in [7] was “inactive” throughout. Further, the Potency entry in assay [8] and in [10] was “inactive” each time. Besides, in assay [9], the outcome was inactive.
With `Oc1c(Cl)ccc(Cl)c1Cl`, the Potency entry in assay [1], in assay [2], in [3], in [4], in [7] and in [8] was “inactive” each time. Moreover, the Potency result in assay [10] is “inactive”. Further, the Potency in assay [6] is 4.32 µM (active) and 61.1 µM (active). Also, in assay [9], the compound was called inactive.
With `C[C@]12CC[C@@H]3c4ccc(O)cc4CC[C@H]3[C@@H]1CC[C@H]2O`, the Potency is 15.6 µM (active) and 27.3 µM (active) in assay [1]; 27.8 µM (active) and 27.3 µM (active) in [6]. Besides, the Potency result in [2], in [3], in [7], in [8] and in [10] was “inactive” throughout. In addition, the outcome in assay [9] was inactive.
For `CCCCCC=O`, the Potency result in assay [1], in assay [2], in [3], in assay [4], in [5] and in assay [7] was “inactive” each time. The Potency entry in assay [8] and in assay [10] was “inactive” each time. Further, the call in assay [9] was inactive.
